Here are results for 21 molecules from PubChem BioAssay (NCATS).

Results filed as inconclusive are left out. The source made the active and inactive calls. The call rests on the fitted dose curve. Bridge positions count the residues as written; N and C are the ends. Square brackets hold non-standard residues; d marks the D form. Peptide text beside a SMILES is read from it. * marks the point of attachment. X1 = CCC(C)C(N)C1=NC(C(=O)*)CS1; dOrn = NCCC[C@@H](N)C(=O)O

Assay [1] can be described thus: Primary qHTS for inhibitors of SARS-S pseudo-typed particle cell entry (AID 1479145). Further: nearly all actives have a fitted effect of over 45% in size. On activity change, negative = inhibition: on the % scale 0 is the no-effect control and ±100 the full control effect. As to conditions: SARS-S pseudotyped particle cell entry, luciferase reporter; series mostly up to 57.1 µM. For orientation: Quantitative high-throughput screening tests each substance at several concentrations.
Assay [2] in a line: Primary qHTS for Huh7 cytotoxicity: counterscreen for inhibitors of MERS-S pseudotyped particle cell entry (AID 1479147). On activity change, negative = cytotoxicity: on the % scale 0 is the no-effect control and ±100 the full control effect. As to conditions: cell viability read-out; series mostly up to 57.1 µM.
The nature of assay [3]: Primary qHTS for inhibitors of MERS-S pseudo-typed particle cell entry (AID 1479149). Further: nearly all actives have a fitted effect of over 60% in size. The note with it: MERS-S pseudotyped particle entry, luciferase; series mostly up to 57.1 µM.
A short description of assay [4]: Primary qHTS for Vero E6 cytotoxicity: counterscreen for inhibitors of SARS-S pseudo-typed particle cell entry (AID 1479150). On activity change, negative = cytotoxicity: on the % scale 0 is the no-effect control and ±100 the full control effect. The note with it: cell viability; series mostly up to 57.1 µM.
Assay [5] is described as follows: Cytotoxicity counterscreen for inhibitors of SARS-CoV-2 cell entry (AID 1645845). Further: nearly all actives have a fitted effect of over 50% in size. On activity change, negative = cytotoxicity: on the % scale 0 is the no-effect control and ±100 the full control effect. As to conditions: cell viability (SARS-CoV-2 entry assay cells); series mostly up to 57.1 µM. Summed up:
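Counterscreen run in the same HEK293-ACE2 line as the pseudotyped-particle entry assay, without particles. Viability after 48 h at 37 C was read as ATP luminescence, scaled between cell-containing and cell-free wells.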
Background: A counterscreen serves to expose hits that act by an unwanted route or on another target.

Assay [6] in a line: Primary qHTS to identify inhibitors of SARS-CoV-2 cell entry (AID 1645846). Further: nearly all actives have a fitted effect of over 45% in size. As to conditions: SARS-CoV-2 pseudovirus cell entry assay, luminescence; activity change, negative = inhibition: at 57.1 µM (top of the series) unless noted. In outline:
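Using luciferase-reporting pseudoviruses carrying Wuhan-Hu-1 spike, the screen tracks entry into stably ACE2-expressing cells over 48 hr. Activity is expressed relative to spike particles versus particles lacking any fusion protein.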

For `N[C@H](Cc1ccccc1)C(=O)O`, the Potency entry in assay [1], in assay [2], in assay [3], in assay [4] and in assay [5] was “inactive” each time. Moreover, the activity change, negative = inhibition in assay [6] is -27.4% [at 27.1 µM].
Turning to `CCC(=O)OCC(=O)[C@@]1(OC(=O)CC)[C@@H](C)C[C@H]2[C@@H]3CCC4=CC(=O)C=C[C@]4(C)[C@@]3(F)[C@@H](O)C[C@@]21C`, the Potency entry in assay [1], in assay [2], in assay [3], in assay [4], in assay [5] and in assay [6] was “inactive” each time.
For the molecule `CC(C)(S)C(=O)N[C@@H](CS)C(=O)O`, the Potency result in assay [1], in assay [2], in assay [3], in assay [4] and in assay [5] was “inactive” each time. The activity change, negative = inhibition in assay [6] is -16.1%.
Turning to `CC(=O)OCC1=C(C(=O)O)N2C(=O)[C@@H](NC(=O)CC#N)[C@H]2SC1`, the Potency result in assay [1], in assay [2], in assay [3], in assay [4], in assay [5] and in assay [6] was “inactive” throughout.
For `CN1CCc2nc(C(=O)N[C@@H]3C[C@@H](C(=O)N(C)C)CC[C@@H]3NC(=O)C(=O)Nc3ccc(Cl)cn3)sc2C1`, the Potency entry in assay [1], in assay [2], in assay [3], in assay [4] and in assay [5] was “inactive” in each case. For the same molecule, the activity change, negative = inhibition in assay [6] was -19.9%.
Regarding `CCC(C)C(N)C1=NC(C(=O)N[C@@H](CC(C)C)C(=O)N[C@H](CCC(=O)O)C(=O)N[C@H](C(=O)N[C@H]2CCCCNC(=O)[C@H](CC(N)=O)NC(=O)[C@@H](CC(=O)O)NC(=O)[C@H](Cc3cnc[nH]3)NC(=O)[C@@H](Cc3ccccc3)NC(=O)[C@H]([C@@H](C)CC)NC(=O)[C@@H](CCCN)NC2=O)[C@@H](C)CC)CS1` (stereo partly specified) (X1-L[dE]IK[dOrn]I[dF]H[dD]N; lactam 4-C), the Potency entry in assay [1], in assay [2], in assay [3], in assay [4] and in assay [5] was “inactive” throughout. In addition, the activity change, negative = inhibition in assay [6] was -8.8% [at 27.1 µM].
Take `Nc1c(CC(=O)O)cccc1C(=O)c1ccccc1`: the Potency result in assay [1], in assay [2], in assay [3], in assay [4], in assay [5] and in assay [6] was “inactive” in each case.
As for `O=C(O)[C@@H]1CCCN1`, the Potency entry in assay [1], in assay [2], in assay [3], in assay [4], in assay [5] and in assay [6] was “inactive” each time.
Turning to `Cn1c(=O)cc(N2CCC[C@@H](N)C2)n(Cc2cc(F)ccc2C#N)c1=O`, the Potency entry in assay [1], in assay [2], in assay [3], in assay [4] and in assay [5] was “inactive” in each case. The activity change, negative = inhibition in assay [6] was -23.7%.
Regarding `CC[C@H]1OC(=O)C[C@@H](O)[C@H](C)[C@@H](O[C@@H]2O[C@H](C)[C@@H](O[C@H]3C[C@@](C)(O)[C@@H](O)[C@H](C)O3)[C@H](N(C)C)[C@H]2O)[C@@H](CC=O)C[C@@H](C)C(=O)/C=C/C(C)=C/[C@@H]1CO[C@@H]1O[C@H](C)[C@@H](O)[C@@H](OC)[C@H]1OC`, the Potency entry in assay [1], in assay [2], in assay [3], in assay [4], in assay [5] and in assay [6] was “inactive” throughout.
For `C[C@]12CCC(=O)C=C1CC[C@@H]1[C@@H]2[C@@H](O)C[C@@]2(C)[C@H]1CC[C@]2(O)C(=O)COP(=O)(O)O`, the Potency result in assay [1], in assay [2], in assay [3], in assay [4] and in assay [5] was “inactive” in each case. For the same molecule, the activity change, negative = inhibition in assay [6] was 2.63% [at 27.1 µM].
For `CCCCC(=O)O`, the Potency result in assay [1], in assay [2], in assay [3], in assay [4] and in assay [5] was “inactive” each time. Moreover, in assay [6], the activity change, negative = inhibition was -20.8%.
For the molecule `CCCC(=O)O[C@]1(C(=O)COC(=O)CC)[C@@H](C)C[C@H]2[C@@H]3CCC4=CC(=O)C=C[C@]4(C)[C@@]3(F)[C@@H](O)C[C@@]21C`, the Potency result in assay [1], in assay [2], in assay [3], in assay [4], in assay [5] and in assay [6] was “inactive” each time.
As for `C[C@@H]1O[C@@H](O[C@@H]2/C=C/C=C/C=C\C=C\C[C@H](C)OC(=O)/C=C/[C@H]3O[C@@H]3C[C@H](O)C[C@]3(O)C[C@@H](O)[C@@H](C(=O)O)[C@H](C2)O3)[C@H](O)[C@H](N)[C@@H]1O`, the activity change, negative = inhibition is -7.42% [at 11.4 µM] (inactive) in assay [1] and -12.9% [at 11.3 µM] in assay [6]. In addition, the figures for the activity change, negative = cytotoxicity in assay [2], in assay [4] and in assay [5] were 0.894% [at 11.4 µM] (inactive), -4.87% [at 11.4 µM] (inactive) and 1.93% [at 11.3 µM] (inactive), respectively. For the same molecule, in assay [3], the outcome is “inactive [at 11.4 µM]”.
In the case of `CC[C@@H](C)C[C@@H](C)CCCCCCCCC(=O)NC1C[C@@H](O)[C@@H](NCCN)NC(=O)[C@@H]2[C@@H](O)CCN2C(=O)[C@H]([C@H](O)CCN)NC(=O)[C@H]([C@H](O)[C@@H](O)c2ccc(O)cc2)NC(=O)[C@@H]2C[C@@H](O)CN2C(=O)[C@H]([C@@H](C)O)NC1=O` (stereo partly specified), the Potency entry in assay [1], in assay [2], in assay [3], in assay [4] and in assay [5] was “inactive” each time. Also, in assay [6], the activity change, negative = inhibition was -9.2% [at 27.1 µM].
With `CCCCCCCCCCCCCCCC(=O)OCC(=O)[C@@]1(O)[C@H](C)C[C@H]2[C@@H]3CCC4=CC(=O)C=C[C@]4(C)[C@@]3(F)[C@@H](O)C[C@@]21C`, the Potency entry in assay [1], in assay [2], in assay [3], in assay [4] and in assay [5] was “inactive” throughout. For the same molecule, in assay [6], the activity change, negative = inhibition turned out to be 3.26%.
With `CC[C@H]1[C@@H](O)[C@@H]2[C@H](CC[C@]3(C)[C@@H]([C@H](C)CCC(=O)O)CC[C@@H]23)[C@@]2(C)CC[C@@H](O)C[C@@H]12`, the Potency entry in assay [1], in assay [2], in assay [3], in assay [4] and in assay [5] was “inactive” throughout. Further, the activity change, negative = inhibition in assay [6] is -6.18%.
Take `CCC(Oc1ccccc1)C(=O)N[C@@H]1C(=O)N2[C@@H]1SC(C)(C)[C@@H]2C(=O)O` (stereo partly specified): the Potency entry in assay [1], in assay [2], in assay [3], in assay [4] and in assay [5] was “inactive” throughout. Further, in assay [6], the activity change, negative = inhibition was -26.6% [at 114 µM].
As to `O=C(OCCO)c1ccccc1O`, the Potency entry in assay [1], in assay [2], in assay [3], in assay [4] and in assay [5] was “inactive” throughout. The activity change, negative = inhibition in assay [6] is -11%.
Turning to `O=C(Cn1cnnn1)N[C@@H]1C(=O)N2C(C(=O)O)=C(CSc3nncs3)CS[C@H]12`, the Potency entry in assay [1], in assay [2], in assay [3], in assay [4] and in assay [5] was “inactive” throughout. In addition, the activity change, negative = inhibition in assay [6] is -9.88%.
Take `C[C@]12CCC3=C4CCC(=O)C=C4CC[C@H]3[C@@H]1CC[C@@]2(O)CC#N`: the Potency result in assay [1], in assay [2], in assay [3], in assay [4] and in assay [5] was “inactive” each time. For the same molecule, in assay [6], the activity change, negative = inhibition is -3.65%.
